Most compounds without a hit are left out; they make up all but 0.77% or so of the library.
RE007 growth inh – less growth of the S. pombe RE007 Vpr strain; S. pombe RE007 Vpr strain, BacTiter-Glo ATP luminescence, 24 h; Potency, µM (top dose mostly 92.2 µM), for inactives: top-dose activity change, negative = less growth, actives largely listed as inhibitors; hit rate 0.21% among 360,000; AID 651644; active = well fitted falling curve with a large enough effect; inconclusive = small, poorly fitted or top-dose-only effect; inactive = no such curve, though single readings can be large or run the other way; note: % is set by controls: 0 for no effect and ±100 for the full control effect; nearly all actives have a fitted effect of over 50% in size
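Fission yeast RE007 carrying one integrated HIV-1 vpr copy, seeded at OD 0.01 in PMG+AL medium with 23 nL pinned compound. Grown 24 h at 30 degrees; viability read by BacTiter-Glo luminescence after 5 min.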
LmPK inhibitor – LmPK (Leishmania mexicana) enzyme inhibition | hit rate 0.37% among 290,000 | Q27686 | purified LmPK, Kinase-Glo ATP luminescence, 1 h | AID 1721 | Potency, µM (doses to about 57.5 µM), for inactives: at the top dose activity change, negative = inhibition, usual class: inhibitors; note: % is set by controls: 0 for no effect and ±100 for the full control effect
Target sequence (Q27686 whole entry, looked up): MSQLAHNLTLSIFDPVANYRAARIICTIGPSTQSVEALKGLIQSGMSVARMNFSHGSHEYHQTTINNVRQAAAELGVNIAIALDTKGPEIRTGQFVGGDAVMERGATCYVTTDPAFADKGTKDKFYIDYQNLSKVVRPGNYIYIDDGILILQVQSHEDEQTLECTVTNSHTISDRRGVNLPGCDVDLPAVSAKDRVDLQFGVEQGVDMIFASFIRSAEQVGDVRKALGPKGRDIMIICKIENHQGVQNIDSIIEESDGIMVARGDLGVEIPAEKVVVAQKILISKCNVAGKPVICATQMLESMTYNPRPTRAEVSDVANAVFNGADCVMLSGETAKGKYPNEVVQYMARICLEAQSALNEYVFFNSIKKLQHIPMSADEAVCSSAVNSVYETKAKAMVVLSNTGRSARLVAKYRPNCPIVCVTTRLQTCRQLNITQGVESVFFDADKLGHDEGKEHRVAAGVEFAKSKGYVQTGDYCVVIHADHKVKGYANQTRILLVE
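0.1 nM LmPK, 0.5 mM PEP, 0.1 mM ADP; 50 mM imidazole pH 7.2, 7 mM MgCl2, 50 mM KCl; 1 h RT. Kinase-Glo luminescence readout, normalized to no-enzyme (full inhibition) and uninhibited wells.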
NS1 function inh – blocks influenza NS1 protein function. Potency, µM (titrated, usually from 46.1 µM), without a hit: at the highest dose activity, positive = more growth. hit rate 0.4% among 270,000; calls by dose curve; note: actives are rising curves; nearly all actives have a fitted effect of over 50% in size
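Growth recovery, yeast-based: influenza A NS1 expressed in S. cerevisiae causes slow growth, and suppressors are detected by OD600. The parent strain without NS1 is used as positive control.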
Tb PYK inh – blocks Trypanosoma brucei pyruvate kinase; Q57TT1; TbPYK enzyme, Kinase-Glo Plus ATP luminescence, 45 min; Potency, µM (top dose mostly 76.8 µM), inactives show top-dose activity, negative = inhibition, actives largely listed as inhibitors; hit rate 0.12% among 410,000; note: % is set by controls: 0 for no effect and ±100 for the full control effect; nearly all actives have a fitted effect of over 50% in size
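Luminescence from Kinase-Glo Plus, added after a 45-minute room-temperature reaction, served as the end-point read-out. The enzyme and substrate were preincubated with compound before ADP (130 uM final) initiated turnover. Concentration-effect curves came from normalized qHTS data.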
Numbers without * were called inactive; ? = inconclusive; nt = no result shown; [ ] = another dose, or the depositor's remark. Unless noted, calls come from the whole dose curve; as a rule, active = well fitted curve in the direction sought with a large enough effect; inconclusive = small, poorly fitted or top-dose-only effect, or another doubt; inactive = no such curve, though single readings can be large; an effect the other way counts as inactive or inconclusive. Potency is the fitted concentration of half-maximal effect.

SMILES | RE007 growth inh | LmPK inhibitor | NS1 function inh | Tb PYK inh
CCc1nnc(NC(=O)CSc2nccn2Cc2ccc(F)cc2)s1 | nt | nt | nt | 4%
CC1=C(C(=O)Nc2cccnc2)C(c2ccccc2)n2nc(-c3ccc(O)cc3)nc2N1 (stereo unspecified) | nt | nt | nt | 0%
O=C(Nc1ccccc1)Nc1ccc(C(=O)N2CCOCC2)cc1 | -25% | 13µM* | -3% | ?
Cc1ccc(-n2c(-c3c(-c4ccccc4)noc3C)n[nH]c2=S)cc1 | -6% | 11µM* | 2% | ?
O=C(CSc1c2c(nc3cc(Cl)ccc13)CCCC2)NCCN1CCOCC1 | -3% | 0% | nt | 2%
COc1ccccc1CN1CCC2(CC1)CCN(S(=O)(=O)c1ccccc1)CC2 | nt | nt | nt | -8%
Cc1ccccc1-n1c(Cc2cccs2)n[nH]c1=S | 13% | 8.9µM* | -6% | ?
Cn1c(=O)c(C(=O)NNC(=O)c2ccccc2F)c(O)c2ccccc21 | -8% | 4% | -55% | 3%
NC1=NC([S][Hg][c]2ccc(N)cc2)c2ncn([C@@H]3O[C@H](CO)[C@@H](O)[C@@H]3O)c2N1 (stereo partly specified) | nt | nt | -31% | nt
Nc1nc(SCc2ccccc2[N+](=O)[O-])c2[nH]cnc2n1 | nt | nt | 0% | nt
Cc1cc(NCc2ccccn2)nc2ccccc12 | -2% | 2% | 0% | 2%
Cc1ccc(-c2nc(-c3cccnc3)no2)cc1 | -26% | -30% | -49% | -3%
O=C(Cn1c(=O)nc(-c2ccccc2)c2ccccc21)NCc1ccccc1Cl | nt | nt | nt | -5%
Cc1ccc(-c2nn(CC(=O)NC3CCCC3)c3c2cnc2ccc(F)cc23)cc1C | nt | nt | nt | 0%
Cc1cc(C(=O)Nc2nc3ccc(S(C)(=O)=O)cc3s2)c(C)o1 | -20% | -27% | 9% | -22%
O=C(CCN1CCCCC1)c1ccc2c(c1)OCO2 | 7.9µM* | 2% | -11% | -6%
COc1ccc(-n2c(-c3ccc(C)cc3)n[nH]c2=S)cc1 | 22% | ? | ? | ?
COc1ccc(-c2n[nH]c(=S)n2-c2ccc(C)cc2)cc1OC | -6% | 14µM* | -14% | 5µM*
Cc1oc(-c2ccc3c(c2)OCCO3)cc1C(=O)O | ? | 14µM* | -188% | ?
COc1ccc(-c2n[nH]c(=S)n2-c2ccc3c(c2)OCCO3)cc1OC | 4% | ? | 9% | ?
Cn1nccc1C(=O)Nc1ccc2c(c1)OCCO2 | -19% | 16µM* | -3% | -24%
COc1ccccc1-n1c(-c2cc(-c3ccc(F)cc3)n[nH]2)n[nH]c1=S | 8% | -28% | 5% | ?
Nc1nc(Nc2ccc(Cl)cc2)nc2ccccc12 | ? | 18µM* | -27% | 5%
Cc1oc(-c2ccc3c(c2)OCCO3)cc1C(=O)NCC(=O)O | 0% | -1% | 1% | -20%
O=c1c2ccccc2sn1-c1ccc(Cl)cc1Cl | 45µM* | nt | nt | 18µM*
SMILES | RE007 growth inh | LmPK inhibitor | NS1 function inh | Tb PYK inh
O=C(O)C[C@H]1OCC=C2CN3CC[C@@]45C6=CC(=O)C(=O)C([N+](=O)[O-])=C6N[C@H]4[C@H]1[C@H]2C[C@@H]35 | nt | nt | -8% | nt
S=c1[nH]nc(-c2ccc3ccccc3n2)n1-c1ccc2c(c1)OCCO2 | -3% | 8.9µM* | 2% | 4.5µM*
COc1ccc(-c2nc3ccccc3o2)cc1NC(=O)c1cccc2c(Cl)cccc12 | nt | nt | nt | 0%
CC(C)[C@@H](Br)C(=O)NCC(=O)O | nt | nt | 0% | nt
N/C(=N\OC(=O)c1cccc(Br)c1)c1ccccn1 | -24% | ? | -62% | -11%
Cc1ccc2c(c1)CC1(CN2C)C(=O)OC2(CCCCC2)OC1=O | -6% | 14µM* | -16% | 0%
O=C(CCN1CCc2ccccc2CC1)c1ccc2c(c1)OCCO2 | 7.1µM* | -6% | -213% | ?
O=[N+]([O-])c1ccc(S(=O)Cc2ccccc2)c([N+](=O)[O-])c1 (stereo unspecified) | 5.6µM* | nt | nt | 3%
O=C1S/C(=C\c2ccc(N3CCOCC3)o2)C(=O)N1Cc1c(F)cccc1Cl | -19% | 1% | -22% | 25µM*
CC(C)CN(CC#N)CC(C)C | nt | nt | 3% | nt
c1ccc(-c2noc(-c3ccc4c(c3)OCO4)n2)cc1 | 5% | 16µM* | 2% | -15%
O=C(O)c1ccc(-n2c(-c3ccc(Br)cc3)n[nH]c2=S)cc1 | 1% | 7.1µM* | 7% | ?
Cc1ccc(-n2nnc(-c3nccn3C)n2)cc1 | ? | 14µM* | -4% | ?
CCc1cc[n+](-c2nc([O-])sc2C=O)cc1 | -2% | -4% | 2% | -9%
Cn1nnnc1SCC1=C(C(=O)O)N2C(=O)[C@@H](NC(=O)[C@H](OC=O)c3ccccc3)[C@H]2SC1 | nt | nt | nt | 0%
c1ccc(-c2ccc(-c3nc(-c4ccccn4)no3)cc2)cc1 | 40µM* | 14µM* | -64% | ?
C/C(=N\NC(=O)c1ccccn1)c1ccc(C(=O)O)s1 | nt | 16µM* | 0% | nt
O=c1c(-c2ccc(Cl)cc2)nc2cnc(N3CCNCC3)nc2n1Cc1ccc(F)cc1 | nt | nt | nt | -7%
Clc1cccc(-c2nc(-c3ccccn3)no2)c1 | ? | 10µM* | -15% | -23%
COc1cccc(/C=C2/CCC(CN(C)C)C2=O)c1 (stereo unspecified) | 8.9µM* | nt | nt | -23%
Cc1[nH]c(=O)c(C#N)c2c1CCCC2 | -2% | -7% | 11% | -3%
c1ccc(-c2noc(C3CCCCC3)n2)nc1 | 35µM* | ? | 2% | 3%
CC(C)N(CCC(=O)c1ccc2ccccc2c1)Cc1ccccc1 | 4µM* | nt | -34% | 0%
COc1ccc(C(=O)Nc2cccc(C)c2)cc1 | -2%[3.69 µM] | 14µM* | -23% | nt
Cc1ccc(-c2nc(-c3ccccn3)no2)cc1Cl | ? | 14µM* | -112% | -27%
CC(C)CCC[C@@H](C)[C@H]1CC[C@H]2[C@@H]3CC[C@@H]4C[C@H](O)CC[C@]4(C)[C@H]3CC[C@]12C | nt | nt | nt | 4%
CN(C)c1ccc(Nc2nc(N)c3ccccc3n2)cc1 | 25µM* | ? | -2% | ?

From PubChem
